Source: PubChem BioAssay (several laboratories)
Cav32 inh: inhibitors of human Cav3.2 T-type calcium channel | 4% of 100,000 active | B-score at 10 µM | Cav3.2-expressing cells, Fluo-4 calcium fluorescence FDSS; stronger effect = lower value | AID 449739;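 active = single-dose well whose peak fluorescence ratio is a statistical outlier from its plate by either plate-standardised score or position-corrected B-score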
CYP2C9 act: increases human cytochrome P450 2C9 activity | recombinant CYP2C9, luciferin-H conversion, luminescence; stronger effect = higher value; factor 1 = untreated enzyme, 0 = blocked | activation factor at 5 µM | 1.4% of 96,000 active | AID 1024;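 active = activation factor of 2 or more for CYP2C9 at a 5 µM dose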;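 note: 0 = sulfaphenazole-blocked wells and 1 = vehicle-only wells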
CYP2C9 inh: inhibitors of human CYP2C9. P11712. CYP2C9 Supersomes, luciferin-H conversion, luminescence. inhibition, % at 5 µM. 20% of 96,000 active. AID 777;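 active = blocking of liver enzyme CYP2C9 beyond about 50% at 5 µM, limit read from the data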
CYP2C19 act: activators of human cytochrome P450 2C19; 96,000 tested, under 10 active; activation factor at 5 µM; P33261; recombinant CYP2C19, luciferin-H EGE luminescence; stronger effect = higher value; 0 = fully inhibited enzyme, 1 = untreated enzyme;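 active = activation factor of at least 2 at 5 µM in the primary screen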;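 note: 0 = wells with 2.5 mM tranylcypromine and 1 = vehicle-only wells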
Target sequence (P33261 whole entry, looked up): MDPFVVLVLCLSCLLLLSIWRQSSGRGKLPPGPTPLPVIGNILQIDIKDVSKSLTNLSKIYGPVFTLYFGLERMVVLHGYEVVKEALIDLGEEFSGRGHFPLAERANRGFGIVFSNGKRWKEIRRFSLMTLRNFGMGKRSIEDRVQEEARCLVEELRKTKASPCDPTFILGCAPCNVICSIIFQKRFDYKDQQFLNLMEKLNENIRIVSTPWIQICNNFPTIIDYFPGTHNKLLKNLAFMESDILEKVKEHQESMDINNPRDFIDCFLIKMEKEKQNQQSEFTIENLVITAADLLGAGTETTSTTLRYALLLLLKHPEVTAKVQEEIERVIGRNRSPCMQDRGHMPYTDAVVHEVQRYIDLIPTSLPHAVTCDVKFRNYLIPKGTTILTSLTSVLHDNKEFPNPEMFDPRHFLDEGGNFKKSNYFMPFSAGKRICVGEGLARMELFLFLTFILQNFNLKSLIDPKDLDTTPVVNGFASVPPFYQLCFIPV
CYP2C19 inh: inhibitors of human CYP2C19; P33261; CYP2C19 Supersomes, luciferin-H EGE luminescence, 30 min; inhibition, % at 5 µM; 21% of 96,000 active;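 active = CYP2C19 inhibition above a set limit at 5 µM in the primary screen, cut at about 50% in these data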;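 note: plate controls were negative control wells for no effect and 2.5 mM tranylcypromine positive control for full effect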
Starred values were filed as active, the others as inactive; . = not tested or not shown. This is a sample that favours compounds with a hit; in the whole collection about 27% have one here.

SMILES | Cav32 inh | CYP2C9 act | CYP2C9 inh | CYP2C19 act | CYP2C19 inh
Cc1nc2sc3c(c2c(=O)o1)CCCC3 | 0.033 | 0.9 | 14 | 1 | -1
Cc1ccc(N(Cc2ccc([N+](=O)[O-])cc2)C(=O)c2ccco2)cc1 | -6.7* | 0 | 96* | 0.7 | 25
O=C(NC1CCCC1)C1CCC(=O)N1CCc1ccccc1 (stereo not given) | 0.23 | 0.5 | 54* | 0.6 | 37
COC(=O)c1ccccc1NC(=O)c1cc2n(n1)C(C(F)F)CC(C(F)F)N2 (stereo not given) | . | 0.9 | 13 | 1 | 2
Cn1c(SCc2nc(-c3ccc(Cl)cc3)no2)nnc1-c1ccco1 | . | 0.4 | 56* | 0.4 | 60*
COc1ccc(C2N=C(c3ccccc3)C(C)(C)N2O)cc1 (stereo not given) | 0.76 | 0.9 | 12 | 0.2 | 83*
CCOC(=O)c1[nH]c(Cc2[nH]c(C(=O)OCC)c(C)c2CCC(=O)OC)c(CCC(=O)OC)c1C | -8.4* | 0.3 | 72* | 0.4 | 58*
Cc1ccccc1-c1cc(C(=O)n2cccn2)c2cc(Cl)ccc2n1 | 0.12 | 0.8 | 15 | 0.4 | 62*
O=C(Nc1ccc(F)cc1F)c1ccc(-n2cncn2)nc1 | . | 0.2 | 76* | 0 | 100*
COC(=O)C(Cc1ccc(O)cc1)NC(=O)C(C)Oc1ccccc1 (stereo not given) | 1.4 | 0.4 | 58* | 0.1 | 94*
CC(=O)c1ccc(OCC(O)CN2CCN(c3ccccn3)CC2)cc1 (stereo not given) | 0.09 | 0.8 | 19 | 0.7 | 34
O=C1Cn2c(nc3ccccc32)-c2ccccc2N1 | -0.68 | 1 | 3 | 1 | -2
CCCCN(C)C(=O)CSc1nc(NCc2ccc(OC)cc2)c2ccccc2n1 | -1.5 | 0.6 | 44 | 0.5 | 54*
O=C(NCc1cn2ccsc2n1)c1cccs1 | 0.58 | 1 | 1 | 1 | -4
COCCCNC(=O)CSC1=Nc2ccccc2C2=NC(CC(=O)NCc3ccccc3)C(=O)N12 (stereo not given) | -2 | 0.8 | 22 | 1 | 4
CCNC(=O)/N=C1/NC(=O)C(C(C)C)O1 (stereo not given) | 0.24 | 1 | 4 | 1.1 | -6
Cc1ccc(NC(=S)N2CCC(c3nc4ccccc4s3)CC2)cc1 | -1.5 | 0.4 | 57* | 0.7 | 32
N#CCSc1nnc(COc2cccc3ccccc23)n1-c1ccccc1 | -4.6* | 0 | 96* | 0.1 | 91*
O=C(CCCN1C(=O)c2ccccc2C1=O)Nc1c(C(=O)C2CC2)oc2ccccc12 | 0.53 | 0.6 | 44 | 0.8 | 20
Cc1ccc(-c2cc(-c3cccc(F)c3)n[nH]2)c(O)c1 | 0.017 | 0.3 | 70* | 0.7 | 26
CCN1CCN(c2ncc(C(=O)Nc3ccccc3C(=O)OC)c3ccccc23)CC1 | 0.77 | 0.4 | 56* | 0.9 | 10
CCOC(=O)C(CSCC(=O)c1ccc(Cl)cc1Cl)NC(=O)OC(C)(C)C (stereo not given) | . | 0.1 | 88* | 0 | 97*
Cc1oc(-c2cccc(Cl)c2)nc1CN1CCC(C(=O)NCc2ccco2)CC1 | -4.3* | 0.8 | 20 | 0.9 | 13
CCOC(=O)N1CCC(NC(=O)c2ccc3c(Cl)c4c(nc3c2)CCCC4)CC1 | -3.1 | . | . | . | .
Cc1cc2c(cc1C)CSC(c1ccccc1O)SC2 | -0.058 | 0.9 | 14 | 0.8 | 18
SMILES | Cav32 inh | CYP2C9 act | CYP2C9 inh | CYP2C19 act | CYP2C19 inh
CC(CC(=O)O)CC1=NS(=O)(=O)c2ccccc2N1 (stereo not given) | 0.019 | 1 | 4 | 1 | 5
C=CCn1c(SCC(=O)Nc2c(C)n(C)n(-c3ccccc3)c2=O)nc2sc(C)c(-c3ccccc3)c2c1=O | -2.4 | 0.8 | 24 | 0.9 | 12
CC1Cc2ccccc2N1Cc1nc2scc(-c3cccs3)c2c(=O)[nH]1 (stereo not given) | -3.1 | 0 | 95* | 0.3 | 75*
CCN(CC)S(=O)(=O)c1cc(C(=O)Oc2cccc(-c3cnc4ccccc4n3)c2)ccc1Br | 0.31 | 0.5 | 47 | 0.4 | 64*
O=C(Oc1ccc(-c2nnco2)cc1)N1CCOCC1 | 0.00052 | . | . | . | .
Cc1ccc(Cn2c(C3CCCN3c3nc(-c4cc(Cl)c(N)c(Cl)c4)cs3)nc3cc(Cl)c(Cl)cc32)cc1 (stereo not given) | 0.95 | . | . | . | .
COC(=O)CSc1nc(C)cc(Oc2ccccc2)n1 | 0.4 | 0.6 | 38 | 0.1 | 86*
CCC(C)Sc1nc(O)c(Cc2ccccc2)c(=O)[nH]1 (stereo not given) | -0.039 | 0.8 | 23 | 0.9 | 8
COc1ccccc1OCc1ccc(C(=O)Nc2ccncc2)o1 | -0.099 | 0 | 98* | 0 | 100*
COc1ccc(C(c2nnnn2C2CCCC2)N2CCC(C)CC2)c(OC)c1 (stereo not given) | . | 0.8 | 21 | 0.6 | 36
CCOC(=O)N1CCC(Nc2c(NCCCN(CC)Cc3ccccc3)c(=O)c2=O)CC1 | 0.67 | 1.1 | -8 | 1 | 1
CCOC(=O)c1nn(-c2ccc(Cl)cc2)c2nc(Nc3ccccc3)cc(=O)n12 | . | 0.7 | 33 | 1.1 | -8
COc1ccc(CCNC(=O)c2nnc(Cc3c(F)cccc3Cl)o2)cc1OC | 0.11 | 0.9 | 14 | 0.9 | 11
O=C(Nc1ccccc1)OCCNC(=O)c1cccc(Cl)c1 | -1.4 | 0.1 | 87* | 0.1 | 93*
CCn1c(C(=O)Nc2ccsc2C(=O)OC)cc2sc(Cl)cc21 | -0.42 | 0.8 | 20 | 0.9 | 6
CCCCN(C)CCNC(=O)Cn1c(=O)sc2ccccc21 | -0.079 | 1.1 | -5 | 1.1 | -7
O=C(Cc1ccc(Br)cc1)c1ccc(O)cc1O | -8.6* | 0.5 | 54* | 0.3 | 71*
O=C(NC1CCN(C(=O)NCc2ccccc2)CC1)c1ccco1 | 0.43 | 1 | -2 | 1 | 4
COc1ccc(Cn2c(CCC(=O)Nc3ccc(C)c(C)c3)nc3cccnc32)cc1 | -3.5* | 0 | 98* | 0.4 | 64*
Cc1c([N+](=O)[O-])cc(C(=O)Oc2ccc(Br)cc2C(=S)N2CCCCC2)cc1[N+](=O)[O-] | -1.6 | 0.7 | 33 | 0.5 | 54*
COc1ccc(C(=O)Nc2ccccc2C(=O)N/N=C/c2cccc3ccccc23)cc1 | -3.7 | 0.5 | 50 | 0.6 | 37
COc1ccc(CCNS(=O)(=O)c2ccc(N3CCCC3=O)cc2)cc1 | -0.01 | . | . | . | .
COC(=O)C1=C(C)NC(C)=C(C(=O)OC)C1C(=O)OCC(=O)N1c2ccccc2CC1C (stereo not given) | 1.1 | 0.1 | 93* | 0.1 | 86*
COc1cc(CNn2nnnc2N)ccc1OCc1c(Cl)cccc1Cl | -0.11 | 0.8 | 19 | 0.4 | 62*
